Experimental data: PubChem BioAssay (EPA / NIEHS)
“And” between values parts separate entries of the source, which are not always exact repeats. Equal entries are not always repeated. Inconclusive results are not listed. The source made the active and inactive calls. The calls were made as follows: active = hit-call score of the fitted dose curve at least 0.9, where 1 is the maximum; inconclusive = response in the unintended direction; inactive = score below 0.9.

Biological target: human Dopamine Transporter (DAT), SLC6A3 (gene 6531) (UniProt Q01959)
Assay: NVS_TR_hDAT: NovaScreen (NVS) Transporter Assay for human Dopamine Transporter (DAT) (AID 2283374);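 also: activity means loss of bound radioligand signal relative to DMSO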
Method: NVS_TR_hDAT is a biochemical, single-readout assay that uses extracted gene-proteins in a cell-free assay. Measurements were taken 1 hour after chemical dosing in a 96-well plate.NVS_TR_hDAT is one of one assay component(s) measured or calculated from the NVS_TR_hDAT assay. It is designed to make measurements of radioligand binding, a form of binding reporter, as detected with scintillation counting signals by Filter-based radiodetection technology.Data from the assay component NVS_TR_hDAT was analyzed into 1 assay endpoint. This assay endpoint, NVS_TR_hDAT, was analyzed in the positive analysis fitting direction relative to DMSO as the negative control and baseline of activity. Using a type of binding reporter, loss-of-signal activity can be used to understand changes in the binding as they relate to the gene SLC6A3. Furthermore, this assay endpoint can be referred to as a primary readout, because the performed assay has only produced 1 assay endpoint. To generalize the intended target to other relatable targets, this assay endpoint is annotated to the transporter intended target family, where the subfamily is neurotransmitter transporter.
Binding assays used specific radioligands (tritiated, iodinated) with non-radioactive competitive displacement ligands in agonist or antagonist protocols (as indicated) and various reference compounds and inhibitors to titrate specific binding to receptors and transporters. Most enzyme assays (CYPs, kinases, phosphatases, proteases, HDACs) used recombinant protein and specific substrates (fluorescence mostly, some colorimetric and radioactive) and inhibitors, followed by a biochemical separation of substrate and product. All assays for the biochemical HTS were initially run in duplicate at a single concentration (10 uM for CYP450 assays and 25 uM for all others). […] Each assay was run with positive and negative controls, and concurrent controls on every plate. The follow-up (secondary) screen tested active chemical-pairs in concentration series, as well as a few additional assays not tested in the primary screen, some selected negative inactives, and several cases re-run in the concentration series for confirmatory purposes.

human Dopamine Transporter (DAT), SLC6A3 (gene 6531), sequence (Q01959 whole entry, looked up): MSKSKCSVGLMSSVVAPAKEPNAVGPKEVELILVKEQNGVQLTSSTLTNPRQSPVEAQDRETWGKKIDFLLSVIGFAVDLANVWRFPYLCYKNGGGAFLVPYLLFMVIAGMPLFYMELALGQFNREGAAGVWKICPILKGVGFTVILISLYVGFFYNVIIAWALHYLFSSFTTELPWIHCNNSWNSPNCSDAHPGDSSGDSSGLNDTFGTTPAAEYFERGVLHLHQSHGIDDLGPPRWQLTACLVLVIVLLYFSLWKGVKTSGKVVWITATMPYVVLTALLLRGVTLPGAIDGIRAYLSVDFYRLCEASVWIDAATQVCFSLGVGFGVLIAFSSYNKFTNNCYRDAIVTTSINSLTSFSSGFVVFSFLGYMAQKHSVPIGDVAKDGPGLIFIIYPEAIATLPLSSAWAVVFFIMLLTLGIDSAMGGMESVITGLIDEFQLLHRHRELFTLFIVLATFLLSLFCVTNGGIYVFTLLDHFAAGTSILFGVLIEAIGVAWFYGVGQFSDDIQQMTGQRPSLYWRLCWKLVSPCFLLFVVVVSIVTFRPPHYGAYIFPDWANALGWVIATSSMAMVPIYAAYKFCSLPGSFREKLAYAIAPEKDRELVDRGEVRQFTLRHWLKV

AC50, active:
N=C(N)c1ccc(OCCCCCOc2ccc(C(=N)N)cc2)cc1 4.11 µM
CN(C)c1ccc(C(=C2C=CC(=[N+](C)C)C=C2)c2ccccc2)cc1 6.41 µM and 3.13 µM
NC(=NCCCCCCN=C(N)/N=C(\N)Nc1ccc(Cl)cc1)/N=C(\N)Nc1ccc(Cl)cc1 0.458 µM
CN(Cc1cnc2nc(N)nc(N)c2n1)c1ccc(C(=O)N[C@@H](CCC(=O)O)C(=O)O)cc1 6.69 µM
Oc1cccc2c(O)cccc12 25 µM
CCCCCc1ccc(O)cc1 6.09 µM
C[C@]12CC[C@@H]3c4ccc(O)cc4CC[C@H]3[C@@H]1C[C@@H](O)[C@@H]2O 15.4 µM
Clc1ccc(Nc2nnc(Cc3ccncc3)c3ccccc23)cc1 0.987 µM
CCOC(OCC)C(=O)c1ccccc1 7 µM

outcome, inactive:
O=C(c1ccccc1)c1ccccc1
CCCCN(C)C
CCCCCCCCCCCCCCCCCC[N+](C)(C)Cc1ccccc1
